# Laboratory results as given in PubChem BioAssay AID1671193 (National Center for Advancing Translational Sciences (NCATS), 2021).
# Hit rate of the full screen: of about 150,000 compounds, about 180 (0.12%) were called active. Not shown: some 6% with an inconclusive outcome. The call rests on the fitted dose curve; in most records, active means well fitted cell-killing curve with a large enough effect; inconclusive means small, poorly fitted or top-dose-only effect, or effect the other way; inactive means flat fitted curve, though single readings scatter. Only a selection was taken, and actives are over-represented in it overall.
# Assay: GF-AFC viability counterscreen for inhibitors of alpha-synuclein gene (SNCA) expression; further: nearly all actives have a fitted effect of over 30% in size
# Conditions: HEK-293-SNCA-luc viability, GF-AFC fluorescence, 24 h; series mostly up to 57.1 µM; activity change, negative = cytotoxicity: at the top concentration
# Source text: Assay Submitter (PI): Daniel R. Scoles Ph.D.
# Department of Neurology, University of Utah, Salt Lake City, Utah
# Accumulation of alpha-synuclein is a main underlying pathological feature of Parkinson's disease (PD) and alpha-synucleinopathies, for which lowering expression of the alpha-synuclein gene (SNCA) is a potential therapeutic avenue. Using a cell-based luciferase reporter of SNCA expression we performed a quantitative high throughput screen (qHTS) of 155,885 compounds in dose response. The screening assay was generated using genome editing to insert the luciferase gene downstream and in frame of the SNCA gene in HEK-293 cells (1). A viability counterscreen using GF-AFC was used to eliminate cytotoxic and false positive compounds. After in silico analysis (clustering, removal of frequent hitter nuisance chemotypes), inhibitor compounds from the primary screen were selected for follow up and re-tested at 11-doses in the SNCA-luc cells (luciferase and GF-AFC confirmation), and in CMV-luc expressing cell line to flag general transcriptional repressors.
# Described herein are the results of the GF-AFC viability counterscreen for SNCA inhibitors; inactivity (no decrease in fluorescence signal, not cytotoxic) is the desired output for this assay.
# 1. Dansithong, W., Paul, S., Scoles, D. R., Pulst, S. M., and Huynh, D. P. (2015) Generation of SNCA Cell Models Using Zinc Finger Nuclease (ZFN) Technology for Efficient High-Throughput Drug Screening. PLoS ONE 10, e0136930.
# SEQUENCE No. (e.g., 1, 2, 3, etc.); […] (e.g., Cells, Incubation, Reagent, etc.); VALUE; DESCRIPTION
# 1; Cells; 4 uL; Dispense 1500 HEK-293-SNCA-luc cells/well into Greiner 1536-well white / solid bottom tissue culture treated plate. The plate was covered with metal lids with gas-exchange holes.
# 2; Incubate; 24 hours; Incubate at 37C, 5% CO2, 95% RH.
# 3; Compounds; 23 nL; Compounds and controls were transferred via a Kalypsys Pin Tool (Wako USA) equipped with a 1536-slotted pin array. The plate was covered with metal lids with gas-exchange holes.
# 4; Incubate; 24 hours; Incubate at 37C, 5% CO2, 95% RH.
# 5; Dispense; 1 uL; Dispense Gly-Phe-7-amino-4-trifluoromethylcoumarin (GF-AFC, prepared at 125 uM in PBS) was added. The plate was covered with metal lids with gas-exchange holes.
# 6; Incubate; 30 min; Incubate at 37C, 5% CO2.
# 7; Detector; Fluorescence; Measure fluorescence with ViewLux microplate reader (PerkinElmer) equipped with 405/10 excitation and 540/25 emission filters.
# 8; Dispense; 3 uL; Dispense ONE-Glo ([…]) lucifase detection reagent was added to each well. Plates were covered with metal lids with gas-exchange holes.
# 9; Incubate; 15 min; Incubate at room temperature.
# 10; Detector; Luminescence; Measure luminescence with ViewLux microplate reader (PerkinElmer) equipped with clear filters.
# NOTES (numbers refer to sequence above)
# 1; HEK-293-SNCA-luc were cultured and suspended in phenol-red free DMEM (4.5 g/L glucose, 25 mM HEPES, cat #21063 (Thermo)).
# 3; Compounds were added to the assay plate in an 11-point intra plate dose response, 1:3 titration in DMSO with a final concentration range of […]. Vehicle-only plates, with DMSO being pin-transferred to every well, were inserted at the beginning of screening runs to confirm expected assay performance. Activity was normalized to wells containing medium only (-100% activity, full inhibition) and SNCA-luc cells treated with DMSO vehicle control (0% activity), contained on the same plate as test samples.
# 10; Signals were analyzed, and dose-response curves were fit using the Hill equation. Compounds in curve classes -1.1, -1.2, -2.1, -2.2 in the SNCA-luc assay were considered active. Compounds were eliminated from further consideration if also active (curve class -1.1, -1.2, -1.3, -1.4, -2.1, -2.2, -2.3, -2.4) in the GF-AFC cytotoxicity assay.
row,Compound,"activity change, negative = cytotoxicity"
1,COC(=O)[C@@H]1Cc2c([nH]c3ccccc23)[C@H]2C[C@@H](NCCN3CCOCC3)C[C@@H](c3ccccc3)N21,-7.47% (inactive)
2,O=C(c1ccoc1)N1CCC(N2C(=O)[C@H]3CN(Cc4ccccc4)C[C@H]3C2=O)CC1,14.6% (inactive)
3,COc1cccc([C@@H]2CN(C(=O)CCCn3cnnn3)C[C@H]2C(=O)O)c1,6.48% (inactive)
4,CN(Cc1ccsc1)C(=O)C1CCCN(C2CCN(C(=O)C3CC3)CC2)C1 (configuration not stated),3.93% (inactive)
5,COCCN(C)Cc1ccc(CC2CCN(C(=O)C3(c4ccc(OC)cc4)CC3)CC2)cc1,-1.65% (inactive)
6,CC(=O)c1c(C)nn(C(C)CC(=O)N2C[C@H]3CC=CC[C@H]3C2)c1C (some centres not stated),2.51% (inactive)
7,CN(C)C[C@@H]1CN(S(C)(=O)=O)C[C@H]1NC(=O)c1nn(C)c2ccccc12,-3.91% (inactive)
8,O=C(C1CCN(c2nc(-c3ccccc3)nc3c2CCC3)CC1)N1CCC[C@H]1CO,-13.8% (inactive)
9,O=C(CCC1CCN(S(=O)(=O)c2ccccc2)CC1)NCCc1ccccc1,-3.02% (inactive)
10,O=C(c1ccon1)N1CC[C@@H]2[C@@H](CCC(=O)N2CC2CCNCC2)C1,0.0233% (inactive)
11,OC1CN(Cc2ccccc2)CCN(C2CCN(c3ccccc3F)CC2)C1 (configuration not stated),4.08% (inactive)
12,O=C(NCc1ccc(F)cc1)N1CCC2(CC1)CC(OCC1CC1)CCO2 (configuration not stated),4.57% [at 12.5 µM] (inactive)
13,O=C(NCc1ccco1)[C@@H]1Cc2nc[nH]c2CN1CCCc1ccccc1,0.221% [at 87.6 µM] (inactive)
14,O=C(CCCc1c[nH]c2ccccc12)N1CCC2(CC1)CC(CCOCC1CC1)CCO2 (configuration not stated),-6.02% (inactive)
15,O=C(c1ccco1)N1CCC(O)(c2ccccc2)[C@H](N2CCCC2)C1 (some centres not stated),-4.84% (inactive)
16,COCCOc1ccc(-c2noc([C@@H]3CCCN3C3CCC3)n2)cn1,-1.78% [at 87.6 µM] (inactive)
17,CC(C)c1ccc(S(=O)(=O)N2CCc3nn(C)c(=O)n3CC2)cc1,4.59% (inactive)
18,COc1ccc(CNC(=O)C2CCN(c3cc(C(F)(F)F)nc(C)n3)CC2)cc1,-1.08% (inactive)
19,COCC(=O)N[C@H]1C[C@H]2C(=O)Nc3ccc(/C=C/c4ccc(OC)cc4)cc3C(=O)N2C1,-2.8% (inactive)

row,Compound,"activity change, negative = cytotoxicity"
1,O=C(NCCC1CCN(C(=O)Nc2ccc(F)cc2)CC1)c1ccccn1,2.57% (inactive)
2,COc1ccccc1Nc1ccnc(N2CCC(C(=O)NCc3cccc(Cl)c3)CC2)n1,-6.27% (inactive)
3,O=C(Cc1cccc(F)c1)N1CCC2(CCC2N2CCOCC2)CC1 (configuration not stated),18.3% (inactive)
4,COc1ccccc1-c1nc(C(=O)NCc2cccs2)n2ccncc12,28.7% (inactive)
5,O=C(NC1CCN(c2ccnc3ccnn23)C1)c1ccccc1F (configuration not stated),2.27% [at 87.6 µM] (inactive)
6,O=C(NCc1cccc(Cl)c1)C1CCc2nnc(-c3cccc(C(F)(F)F)c3)n21 (configuration not stated),-23.1% (inactive)
7,Cc1noc2c(Nc3ccc(Cl)cc3)cc(-c3cccnc3)nc12,-15.1% [at 87.6 µM] (inactive)
8,NCc1ccccc1-c1cccc(C(F)(F)F)c1,-9.76% [at 87.6 µM] (inactive)
9,CC1=C[C@@H](CN2CCC(O)CC2)[C@H](C(C)C)C[C@H]1Cc1nnc(-c2ccccc2F)o1,-25.2% [at 87.6 µM] (inactive)
10,Cc1nc(N2CCCCC2)ncc1C(=O)N1CCC2(CCCNC2=O)C1 (configuration not stated),23.5% (inactive)
11,Cc1cccc(CN2CCCN(Cc3ccncc3)C(c3ccccc3)CC(=O)NCC2)c1 (configuration not stated),-16.1% (inactive)
12,COc1ccc(-c2noc(C(=O)O)c2[C@@H](C)NS(=O)(=O)c2ccccc2)cc1,2.71% [at 87.6 µM] (inactive)
13,Cc1ccc(NC(=O)CN2CC3CC(C2)[C@H]2CCCC(=O)N2C3)cc1 (some centres not stated),-2.58% (inactive)
14,O=C(Cc1ccc(F)cc1)N1CCC(n2cc(-c3nc(-c4ccccc4)no3)nn2)CC1,-4.44% (inactive)
15,Cc1ccc(NC(=O)Cn2ccn3nc4c(c3c2=O)CCCCC4)cc1,-18.2% (inactive)
16,O=C1NC2(CCN(C(=O)c3ccccc3)C2)COc2ccccc21 (configuration not stated),9.42% [at 87.6 µM] (inactive)
17,O=C(C1CC=CC1)N1CCC2(CC1)NCCc1c2[nH]c2ccccc12,-15.1% [at 12.5 µM] (inactive)
18,Cc1noc(C)c1CNC(=O)[C@H]1CN(Cc2ccccc2)C[C@H]1C(=O)O,-8.06% (inactive)
19,Cc1ccc(S(=O)(=O)N2CCCC(Cn3c(C4CC4)nc4cccnc43)C2)cc1C (configuration not stated),0.546% (inactive)

row,Compound,"activity change, negative = cytotoxicity"
1,Oc1ccccc1CN1CCC(O)(c2csc(CN3CCN(c4ccccn4)CC3)n2)CC1,-1.19% (inactive)
2,Cc1ccc(-c2noc([C@@H]3Cc4nc[nH]c4CN3Cc3cccc(C#N)c3)n2)cc1,-20.9% [at 87.6 µM] (inactive)
3,O=C(NCc1ccnc2[nH]ccc12)c1ccccn1,2.85% [at 87.6 µM] (inactive)
4,Cc1cccc(N2Cc3c(NCCCN4CCCCC4)ncnc3N(C)CC2=O)c1,6.15% (inactive)
5,O=C(NCc1ccccc1F)c1nc2cccnc2n(C2CC2)c1=O,-13.2% [at 87.6 µM] (inactive)
6,Cn1ccnc1CNCC1(COc2ccc(C(F)(F)F)cn2)C[C@@H](O)[C@@H](O)C1 (some centres not stated),-2.65% (inactive)
7,O=C(c1ccc(F)cc1)N1CCN(c2cc(-c3ccc(F)cc3)[nH]n2)CC1,6.86% (inactive)
8,O=C([C@H]1CCCN1C(=O)c1ccc(Cl)nc1)N1CCCC(c2nc3ccncc3[nH]2)C1 (some centres not stated),-7.77% (inactive)
9,COc1ccc2c(c1)OCC(C(=O)NCc1cc3cc(OC)ccc3[nH]1)C2 (configuration not stated),-0.849% (inactive)
10,COc1cccc(CNC(=O)c2cn3cc(-c4ccc(C)cc4)sc3n2)c1,5.4% (inactive)
11,Cc1cccc(C(=O)N2CCC(OC3CCN(Cc4ccccc4)CC3)CC2)c1,-20.7% (inactive)
12,COc1cccc(-c2cc(C3CCN(C(=O)Nc4ccccc4C)CC3)[nH]n2)c1,5.76% (inactive)
13,O=C(NC1CCN(c2nc3ncccc3o2)CC1)c1ccc(Cl)nc1,-25.4% (inactive)
14,O=C(Cc1ccc(F)cc1)N1CN=C(C2CCN(Cc3ccc(F)cc3)CC2)N1,-6.57% (inactive)
15,Cc1cccc(-c2nc3ccc(C(=O)N4C(C)CCCC4C)cc3o2)n1 (configuration not stated),4.64% [at 87.6 µM] (inactive)
16,O=C(NCc1cccnc1)c1cn2cc(-c3cccc(C(F)(F)F)c3)sc2n1,-7.27% (inactive)
17,CCOc1ccc(NC(=O)CN(Cc2ccccc2)S(=O)(=O)c2ccc(Cl)cc2)cc1,4.16% (inactive)
18,COc1ccc(C)cc1NC(=O)Nc1cccc(-c2ccc(N3CCCCC3)nn2)c1,-0.192% (inactive)
19,CC(C)Cn1c(=O)c(C(=O)NCc2ccccc2Cl)nc2cccnc21,-0.216% (inactive)
